A selection: hits, their analogues and other compounds. The true share with any hit is near 7.5%.
NPC1 promoter act: activates the NPC1 promoter | Potency, µM (doses to about 9.22 µM), hits mostly activators | AID 485313 | actives 2.4% (n = 320,000) | Huh7 NPC1 promoter luciferase reporter, 24 h; further: nearly all actives have a fitted effect of over 60% in size
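Luciferase expression driven by the NPC1 promoter was measured in stably transfected Huh7 cells after a 24 h compound incubation, using a luciferase reagent and a luminescence read.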
SMN2 splice enh: SMN2 splice variant enhancement; HEK293 SMN2-luciferase splicing reporter, luminescence, 30-36 h; Potency, µM (top dose mostly 46.1 µM), actives largely listed as activators; actives 2.8% (n = 210,000); further: nearly all actives have a fitted effect of over 55% in size
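qHTS luciferase splicing reporter: luminescence rises when SMN2 exon 7 is included in transfected HEK293 cells. Compound exposure lasted 30-36 h at 37C, with 4.5 mM final sodium butyrate as control, followed by a ONE-Glo read.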
Rab9 prom act: Rab9 promoter activation; AID 485297; Huh7 Rab9 promoter-luciferase reporter, luminescence, 24 h; actives 2.8% (n = 320,000); Potency, µM (highest dose often 9.22 µM), actives largely listed as activators; further: nearly all actives have a fitted effect of over 60% in size
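Huh7 reporter line, Rab9 promoter upstream of luciferase. Compound exposure 24 h at 37 °C in reduced-serum medium with 10% FBS. Read-out: luminescence.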
Luc counter: blocks Kinase-Glo luciferase, a counter-screen artifact; Q27757; Kinase-Glo luciferase, ATP luminescence, 8 min; Potency, µM (titrated, usually from 38.3 µM), usual class: inhibitors; actives 0.28% (n = 200,000); further: nearly all actives have a fitted effect of over 60% in size
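Substrate mix (final 50 mM imidazole pH 7.2, 50 mM KCl, 7 mM MgCl2, 10 uM ATP, 0.01% Tween 20, 0.05% BSA) plus pin-tool compound, then Kinase-Glo detection mix; 8 min ambient, luminescence read.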
ELG1 genotox: induces genotoxicity in HEK293T cells with luciferase-tagged ELG1; HEK293T ELG1-luciferase reporter, luminescence, 16 h; Potency, µM (top dose mostly 46 µM), usual class: activators; actives 1.3% (n = 330,000); AID 504466; further: nearly all actives have a fitted effect of over 60% in size
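HEK293T cells expressing luciferase-tagged ELG1 were treated with compound or DMSO for 16 hr at 37°C. Luciferase activity was then read after 30 min with ONE-Glo at room temperature; rising signal flags genetic stress.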
FLuc counter: inhibits or activates purified firefly luciferase, miR-21 counter-screen; P08659; purified FLuc, Km substrates, luminescence inhibition; Potency, µM (series often up to 57.5 µM), actives largely listed as inhibitors; actives 6.9% (n = 360,000); AID 588342; further: nearly all actives have a fitted effect of over 55% in size
Target sequence (P08659 whole entry, looked up): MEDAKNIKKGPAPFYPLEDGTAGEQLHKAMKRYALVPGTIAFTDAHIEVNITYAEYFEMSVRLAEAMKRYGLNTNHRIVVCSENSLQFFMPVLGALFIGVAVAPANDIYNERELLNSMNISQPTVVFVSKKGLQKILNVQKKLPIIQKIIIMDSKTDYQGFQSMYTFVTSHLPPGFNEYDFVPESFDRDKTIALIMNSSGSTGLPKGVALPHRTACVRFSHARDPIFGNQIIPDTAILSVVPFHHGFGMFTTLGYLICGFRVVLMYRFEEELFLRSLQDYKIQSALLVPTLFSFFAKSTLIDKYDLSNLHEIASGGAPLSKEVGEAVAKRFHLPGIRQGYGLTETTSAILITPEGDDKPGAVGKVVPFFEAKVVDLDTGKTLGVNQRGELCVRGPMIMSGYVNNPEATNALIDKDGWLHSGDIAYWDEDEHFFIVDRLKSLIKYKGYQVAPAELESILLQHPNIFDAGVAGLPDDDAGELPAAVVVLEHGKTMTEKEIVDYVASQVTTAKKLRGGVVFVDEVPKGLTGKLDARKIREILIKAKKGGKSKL
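Purified P. pyralis luciferase (10nM final) with 10uM D-luciferin and 10uM ATP (Km levels) in 50mM Tris acetate pH 7.5, 10mM Mg acetate, 0.01% Tween-20, 0.05% BSA; qHTS 6-point titration, ~60 µM downward; luminescence read.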
Hits are given with their value; i = inactive; ? = inconclusive; nt = not tested or not shown; ! = not confirmed by another sample; [ ] = dose if it differs, or a comment. The call rests on the fitted dose curve; in most records, active means well fitted curve in the direction sought with a large enough effect; inconclusive means small, poorly fitted or top-dose-only effect, or another doubt; inactive means no such curve, though single readings can be large; an effect the other way counts as inactive or inconclusive.

SMILES | NPC1 promoter act | SMN2 splice enh | Rab9 prom act | Luc counter | ELG1 genotox | FLuc counter
CN(C)c1ccc(Cl)cc1N | i | i | i | i | i | i
COc1ccc(-n2c(Cc3cccn3C)nnc2SCC(=O)Nc2ccc(C(C)=O)cc2)cc1 | i | i | i | i | i | i
CCOC(=O)c1sc(NC(=O)c2ccc(Cl)s2)cc1C | ? | 7.9µM | 1µM | i | 2.3µM | 0.6µM
COC(=O)Cc1ccc(NC(=O)c2ccc(C)c(C)c2)cc1 | ? | ? | 2.5µM | i | 5.2µM | 3µM
COc1ccc(-c2cn3c(n2)sc2cc(C(=O)NCCc4ccccc4)ccc23)cc1 | nt | nt | nt | nt | nt | i
Cc1cc2nc(-c3cccc(NC(=O)c4ccc(Br)o4)c3)oc2cc1C | i | i | i | i | i | 17µM
COc1ccccc1NC(=O)COC(=O)COc1cccc2c1OC(C)(C)C2 | i | nt | i | nt | i | i
Cc1ccc(-c2nc(SCCOc3ccccc3C)n3[nH]c(=O)cc3n2)cc1 | nt | nt | nt | nt | nt | i
CN(CC(=O)Nc1ccc(SC(F)F)cc1)C1CCCCC1 | i | i | i | i | i | i
CC(=O)c1ccc(NC(=O)c2nc3ccccc3n(C)c2=O)cc1 | nt | nt | nt | nt | nt | 4.8µM
CCC(=O)Nc1cccc(C(=O)OCC(=O)c2ccccc2Cl)c1 | 3.16µM | i | ? | i | ? | 7.57µM
COc1ccc(OC)c(/C=N\NC(=O)c2cc3c(ccc4ccccc43)o2)c1 | i | nt | i | nt | i | i
O=Cc1ccc(N2Cc3ccccc3C2)cc1 | i | nt | i | nt | ? | 12µM
O=C(Cc1ccccc1)O/N=C1\CCCc2ccccc21 | i | i | i | i | i | 15µM
Fc1ccc(C2=Nc3cccc4cccc(c34)N2)cc1 | i | i | ? | i | i | 15µM
CCCCOc1cccc(C2/C(=C(\O)c3ccc4c(c3)OCCO4)C(=O)C(=O)N2CCN2CCOCC2)c1 (configuration not stated) | i | nt | i | nt | i | i
COc1cc(C(=O)Nc2ccc(N3CCCS3(=O)=O)cc2)c([N+](=O)[O-])cc1OC | i | nt | i | nt | i | i
O=C(NC1CCCCC1)C(=S)NC1CCCCC1 | 2.8µM | 14µM | 3.5µM | i | ? | ?
Cc1cc(C(=O)Nc2ccc(Cl)cc2)n(-c2ccccc2)n1 | i | nt | i | nt | i | i
COC(=O)CC(NC(=O)c1ccc(C)cc1)c1ccccc1 (configuration not stated) | i | i | i | i | i | 3.8µM
CCC(=O)Nc1cccc(C2=NOC3(C2)C[C@@H](C(N)=O)N(C(=O)c2cc([N+](=O)[O-])cc([N+](=O)[O-])c2)C3)c1 (some centres not stated) | i | nt | i | nt | i | i
CCCN1CCN(c2ncnc3sc(C(=O)Nc4ccc(N(CC)CC)cc4C)c(C)c23)CC1 | nt | nt | nt | nt | nt | i
COc1ccc(OCC(=O)Nc2nnc(S(=O)(=O)N3CCCCCC3)s2)cc1 | i | nt | i | nt | i | 15µM!
CCc1nnc(SC(CC)C(=O)Nc2ccc(OC)c(Cl)c2)c2cc3occc3n12 (configuration not stated) | nt | nt | nt | nt | nt | i
COc1ccc2sc(NC(C)=O)nc2c1 | 2.5µM | 18µM | ? | i | 9.2µM | 17µM
SMILES | NPC1 promoter act | SMN2 splice enh | Rab9 prom act | Luc counter | ELG1 genotox | FLuc counter
Cc1c(C(=O)O)sc2nc(/C=C/c3cccc(O)c3)[nH]c(=O)c12 | i | nt | i[1.84 µM] | nt | i | 16.9µM
CCN(CC)C(=O)CSc1nc(N)c2c3c(sc2n1)CC(C)CC3 (configuration not stated) | i | i | i | i | i | 1.9µM
Cc1[nH]c(N=Nc2ccccc2)nc1N=Nc1ccccc1 | i | nt | i | nt | i | 6µM
O=c1oc2ccccc2n1CCCOc1ccccc1Cl | nt | 20µM | nt | nt | nt | 12µM
Nc1cc(-c2nn[nH]n2)ccc1F | i | i | i | i | i | i
Cc1ccc(NC(=O)NCc2nc3ccccc3n2C)cc1 | i | nt | i | nt | i | i
CCOC(=O)C1CCN(C(=O)c2cn(-c3ccccc3)nc2-c2cccnc2)CC1 | i | i | i | i | i | 13µM
CC(=O)c1ccc(-c2ccc(C(=O)Nc3nc(C)c(C(C)=O)s3)o2)cc1 | i | nt | i | nt | i | i
O=C(Nc1cccc(-c2nc3cccnc3s2)c1)c1cccc(Br)c1 | nt | nt | nt | nt | nt | i
CSc1cccc(NC(=O)COc2ccccc2C)c1 | i | i | i | i | i | 15µM
COc1ccc(NC(=O)CSc2nnc(-c3nonc3NC(C)=O)n2C)cc1Cl | nt | nt | nt | nt | nt | i
Cc1cc(OC(=O)c2cccs2)ccc1C(C)C | i | i | i | i | i | 3µM
CCCCc1ccc(NC(=O)CC(C)=O)cc1 | i | i | i | i | ? | i
CC(C)c1noc(-c2ccccc2OCC(=O)Nc2cccc([N+](=O)[O-])c2)n1 | nt | nt | nt | nt | nt | i
CCOc1ccc(-c2cc(-c3nc(-c4cc(OC)c(OC)c(OC)c4)no3)[nH]n2)cc1 | nt | nt | nt | nt | nt | 21.3µM

Screening results from PubChem BioAssay.
